{"source": "PubChem BioAssay AID488848", "about": "(Broad Institute, 2010)", "note": "Results with a measured potency or affinity are listed apart. Active and inactive are the calls of the source.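 Rule for the calls: active = compounds lowering caspase signal with half-maximal concentration at most ten times their top tested dose; inconclusive = flat curve with 30 to 70% inhibition, or poor fit; inactive = the rest.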"}
{"assay": "caspase-3/7 inhibition in cytokine-treated INS-1E, dose response, beta-cell apoptosis inhibitor project, cell-based, caspase luminescence, dry powder (AID 488848)", "conditions": "INS-1E cytokine-induced caspase-3/7 luminescence, 48 h; series mostly up to 19.5 µM; activity change, negative = inhibition: at the top concentration"}
{"smiles": "COc1ccccc1S(=O)(=O)N(C)C[C@@H]1Oc2c(NC(=O)Nc3cccc4ccccc34)cccc2C(=O)N([C@@H](C)CO)C[C@H]1C", "activity change, negative = inhibition": "48.5% (inactive)"}
{"smiles": "COc1ccc(S(=O)(=O)N(C)C[C@@H]2Oc3c(NC(=O)Nc4cc(F)ccc4F)cccc3C(=O)N([C@@H](C)CO)C[C@H]2C)cc1", "activity change, negative = inhibition": "19.3% (inactive)"}
{"smiles": "COc1ccc(S(=O)(=O)N(C)C[C@@H]2Oc3c(NC(=O)Nc4cc(F)cc5c4OCOC5)cccc3C(=O)N([C@@H](C)CO)C[C@H]2C)cc1", "activity change, negative = inhibition": "-17% (inactive)"}
{"smiles": "COc1ccc(S(=O)(=O)N(C)C[C@@H]2Oc3c(NC(=O)Nc4cccc5c4NSN5)cccc3C(=O)N([C@@H](C)CO)C[C@H]2C)cc1", "activity change, negative = inhibition": "-24.4% (inactive)"}
{"smiles": "COc1ccc(S(=O)(=O)N(C)C[C@@H]2Oc3c(NC(=O)NC4CCCc5ccccc54)cccc3C(=O)N([C@@H](C)CO)C[C@H]2C)cc1", "note": "(stereo not given in full)", "activity change, negative = inhibition": "5.55% (inactive)"}
{"smiles": "COc1ccc(S(=O)(=O)N(C)C[C@@H]2Oc3ccc(NC(=O)Nc4cccc5ccccc45)cc3C(=O)N([C@@H](C)CO)C[C@H]2C)cc1", "activity change, negative = inhibition": "37.6% [at 21 µM] (inactive)"}
{"smiles": "C[C@@H]1CN([C@@H](C)CO)C(=O)c2cccc(NC(=O)Nc3cccc4ccccc34)c2O[C@H]1CN(C)S(=O)(=O)c1ccc(Oc2ccccc2)cc1", "activity change, negative = inhibition": "52.6% (inactive)"}
{"smiles": "COc1ccc(S(=O)(=O)N(C)C[C@@H]2Oc3c(NC(=O)Nc4cccc5c4CC(C)(C)O5)cccc3C(=O)N([C@@H](C)CO)C[C@H]2C)cc1", "activity change, negative = inhibition": "5.11% (inactive)"}
{"smiles": "COc1ccc(S(=O)(=O)N(C)C[C@@H]2Oc3c(NC(=O)Nc4ccc5occc5c4)cccc3C(=O)N([C@@H](C)CO)C[C@H]2C)cc1", "activity change, negative = inhibition": "6.21% (inactive)"}
{"smiles": "Cc1ccc(S(=O)(=O)N(C)C[C@@H]2Oc3c(NC(=O)Nc4ccc(F)cc4)cccc3C(=O)N([C@H](C)CO)C[C@H]2C)cc1", "activity change, negative = inhibition": "-12.5% (inactive)"}
{"smiles": "COc1ccc(S(=O)(=O)N(C)C[C@@H]2Oc3c(NC(=O)Nc4ccc5c(c4)OCCO5)cccc3C(=O)N([C@@H](C)CO)C[C@H]2C)cc1", "activity change, negative = inhibition": "-1.53% (inactive)"}
{"smiles": "C[C@@H]1CN([C@@H](C)CO)C(=O)c2cccc(NC(=O)Nc3cccc4ccccc34)c2O[C@H]1CN(C)S(=O)(=O)Cc1ccc(F)cc1", "activity change, negative = inhibition": "25.1% (inactive)"}
{"smiles": "COc1ccc(S(=O)(=O)N(C)C[C@@H]2Oc3c(NC(=O)Nc4cccc5ccccc45)cccc3C(=O)N([C@@H](C)CO)C[C@H]2C)cc1Cl", "activity change, negative = inhibition": "69.1% (inactive)"}
{"smiles": "C[C@@H]1CN([C@@H](C)CO)C(=O)c2cccc(NC(=O)Nc3cccc4ccccc34)c2O[C@H]1CN(C)S(=O)(=O)c1ccc(F)cc1", "activity change, negative = inhibition": "8.37% (inactive)"}
{"smiles": "C[C@@H]1CN([C@@H](C)CO)C(=O)c2cccc(NC(=O)Nc3cccc4ccccc34)c2O[C@H]1CN(C)S(=O)(=O)c1cccc(F)c1", "activity change, negative = inhibition": "78.6% (inactive)"}
{"smiles": "C[C@@H]1CN([C@@H](C)CO)C(=O)c2cccc(NC(=O)Nc3cccc4ccccc34)c2O[C@H]1CN(C)S(=O)(=O)c1ccccc1F", "activity change, negative = inhibition": "33.7% (inactive)"}
{"smiles": "COc1ccc(S(=O)(=O)N(C)C[C@@H]2Oc3c(NC(=O)Nc4cccc5ccccc45)cccc3C(=O)N([C@@H](C)CO)C[C@H]2C)c(OC)c1", "activity change, negative = inhibition": "35.2% (inactive)"}
{"smiles": "C[C@@H]1CN([C@@H](C)CO)C(=O)c2cccc(NC(=O)Nc3cccc4ccccc34)c2O[C@H]1CN(C)S(=O)(=O)c1ccc2c(c1)CCC(=O)N2", "activity change, negative = inhibition": "-3.48% (inactive)"}
{"smiles": "COc1cccc(S(=O)(=O)N(C)C[C@@H]2Oc3c(NC(=O)Nc4cccc5ccccc45)cccc3C(=O)N([C@@H](C)CO)C[C@H]2C)c1", "activity change, negative = inhibition": "13.2% (inactive)"}
{"smiles": "C[C@@H]1CN([C@@H](C)CO)C(=O)c2cccc(NC(=O)Nc3cccc4ccccc34)c2O[C@H]1CN(C)S(=O)(=O)c1ccc(Cl)cc1", "activity change, negative = inhibition": "-2.11% (inactive)"}
{"smiles": "COc1ccc(S(=O)(=O)N(C)C[C@@H]2Oc3c(NC(=O)Nc4cccc5ccccc45)cccc3C(=O)N([C@@H](C)CO)C[C@H]2C)cc1F", "activity change, negative = inhibition": "10.4% (inactive)"}
{"smiles": "COc1ccc(S(=O)(=O)N(C)C[C@@H]2Oc3c(NC(=O)Nc4cccc(C(F)(F)F)c4)cccc3C(=O)N([C@@H](C)CO)C[C@H]2C)cc1", "activity change, negative = inhibition": "4.38% (inactive)"}
{"smiles": "C[C@@H]1CN([C@@H](C)CO)C(=O)c2cccc(NC(=O)Nc3ccc(F)cc3)c2O[C@H]1CN(C)S(=O)(=O)c1ccc(Cl)cc1", "activity change, negative = inhibition": "40.6% (inactive)"}
{"smiles": "COc1ccc(S(=O)(=O)N(C)C[C@@H]2Oc3c(NC(=O)Nc4ccccc4-c4ccccc4)cccc3C(=O)N([C@@H](C)CO)C[C@H]2C)cc1", "activity change, negative = inhibition": "2.24% (inactive)"}
{"smiles": "C[C@@H]1CN([C@@H](C)CO)C(=O)c2cccc(NC(=O)Nc3cccc4ccccc34)c2O[C@H]1CN(C)S(=O)(=O)c1ccc(-c2ccccc2)cc1", "activity change, negative = inhibition": "14.8% (inactive)"}
